Screening data: PubChem, Sanford-Burnham Center for Chemical Genomics
Most compounds without a hit are left out; they make up all but 1.5% or so of the library.
Neddyl block – blocks human cullin neddylation; P61081+Q13564; TR-FRET cullin neddylation, biochemical; inhibition, % at 25 µM; 360,000 tested, 0.58% active; AID 651699; in the data active = inhibition above about 36%
GC-B act – GC-B (human) receptor activation; P20594; HEK293-GC-B cells, CNP EC30, cGMP TR-FRET; 0% at EC30 CNP, 100% saturating CNP; activation, % at 10 µM; 370,000 tested, 0.11% active; AID 1920062;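 active = activation at 10 µM reaching about 35% in either raw or pattern-adjusted values, limit read from the data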
GC-A act – GC-A (human) enzyme activation; P16066; 370,000 tested, 0.14% active; HEK293 GC-A cells, cGMP TR-FRET, EC30 ANP; 0% at EC30 ANP, 100% saturating ANP; activation, % at 10 µM; AID 1671463; in the data active = activation above about 40%
Target sequence (P16066 whole entry, looked up): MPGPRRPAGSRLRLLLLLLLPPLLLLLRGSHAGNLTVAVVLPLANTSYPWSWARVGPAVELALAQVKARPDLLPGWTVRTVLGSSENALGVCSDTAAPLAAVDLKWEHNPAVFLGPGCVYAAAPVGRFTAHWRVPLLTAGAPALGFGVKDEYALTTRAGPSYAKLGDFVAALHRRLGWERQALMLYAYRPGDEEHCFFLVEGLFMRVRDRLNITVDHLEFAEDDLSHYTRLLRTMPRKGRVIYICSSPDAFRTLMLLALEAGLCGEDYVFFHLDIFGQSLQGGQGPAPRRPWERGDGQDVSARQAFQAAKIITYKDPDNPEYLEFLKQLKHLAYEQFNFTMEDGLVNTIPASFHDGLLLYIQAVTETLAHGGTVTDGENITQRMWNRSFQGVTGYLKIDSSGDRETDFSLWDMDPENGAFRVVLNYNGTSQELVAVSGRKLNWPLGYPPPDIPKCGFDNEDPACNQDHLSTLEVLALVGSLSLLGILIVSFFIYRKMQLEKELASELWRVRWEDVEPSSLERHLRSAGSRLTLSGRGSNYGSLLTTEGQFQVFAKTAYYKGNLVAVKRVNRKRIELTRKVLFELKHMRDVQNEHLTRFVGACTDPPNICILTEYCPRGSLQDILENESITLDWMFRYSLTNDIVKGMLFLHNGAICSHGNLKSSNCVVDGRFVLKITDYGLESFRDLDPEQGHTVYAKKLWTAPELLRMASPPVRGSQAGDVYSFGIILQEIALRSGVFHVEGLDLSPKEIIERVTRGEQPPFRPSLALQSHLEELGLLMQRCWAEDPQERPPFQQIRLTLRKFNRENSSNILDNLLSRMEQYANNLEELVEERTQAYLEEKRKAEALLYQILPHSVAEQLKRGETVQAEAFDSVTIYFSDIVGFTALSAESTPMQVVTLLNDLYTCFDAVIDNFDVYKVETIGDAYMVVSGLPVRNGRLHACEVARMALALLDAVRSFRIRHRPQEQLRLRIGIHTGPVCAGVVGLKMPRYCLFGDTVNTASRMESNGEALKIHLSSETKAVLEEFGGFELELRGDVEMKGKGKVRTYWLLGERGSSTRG
NadD block – blocks S. aureus nicotinate mononucleotide adenylyltransferase; inhibition, % at 20 µM; purified NadD enzyme, colorimetric absorbance read-out; 360,000 tested, 0.78% active; in the data active = inhibition above about 26%
Neddyl conf – confirmation of human cullin neddylation inhibitors | shares compounds with Neddyl block | TR-FRET cullin neddylation biochemical assay | calls only at 25 µM | 1,800 tested, 13% active | AID 652217; in the data active = inhibition above about 40%;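 note: neddylation substrate is the cullin 1 ring ligase complex with SKP2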
The depositor's hits bear a star; i = inactive; · = no result shown; + = active, no number.

SMILES | Neddyl block | GC-B act | GC-A act | NadD block | Neddyl conf
COC(=O)[C@@]12CCCCC3=C1N(CCC3)C(=O)[C@H]2CC(=O)NCCC(C)C | · | 6 | 1 | · | ·
COc1ccc(-n2cccc2/C=C2\C(=N)N3N=C(c4ccco4)SC3=NC2=O)cc1 | -7 | -9 | -14 | 74* | ·
C#CCOCCOCCOCCNc1nc(N2CCN(C(=O)[C@H](Cc3ccc(O)cc3)n3cc([C@@H](N)C(C)CC)nn3)CC2)nc(N2CCN(C(=O)[C@H](Cc3cc4ccccc4[nH]3)n3cc([C@@H](N)C(C)CC)nn3)CC2)n1 (some centres not stated) | -28 | · | · | 34* | ·
CC[n+]1c(/C=C/N(C)c2ccccc2)n(-c2ccccc2)c2ccc(-c3nc4ccccc4s3)cc21 | · | · | · | 32* | ·
C#CCNC(=O)C[C@H]1C[C@@]2(C(=O)OC)C(=C[C@H](C(C)(C)C)O[C@@H]2C)N(Cc2ccco2)C1=O | · | -17 | -21 | · | ·
COc1cccc(N2CCN(C(=O)c3cccn4c(=O)c5c(C)c(C)sc5nc34)CC2)c1 | 38* | -1 | 2 | -4 | ·
CN(C)c1ccc(/C=N/NC(=O)COc2ccccc2)cc1 | 58* | 4 | -6 | 2 | +
O=C(O)c1ccc(C=NNC(=O)c2cc(-c3ccc(Cl)cc3)n[nH]2)cc1 | · | -3 | -1 | · | ·
COc1ccc(/C=N/NC(=O)c2[nH]c3ccc(Cl)cc3c2-c2ccccc2)c(C(=O)O)c1OC | 42* | -6 | 2 | 12 | ·
Cc1ccc2c(c1)COc1c3ccc(C(=O)N[C@@H](CO)C(C)C)cc3nn1-2 | · | 10 | 8 | 3 | ·
COc1ccc(N2CCc3c(C)nc4c(OC)cc(OC)cc4c32)c(OC)c1 | 41* | -22 | -16 | -2 | i
CCCOc1ccc(-c2cc(C(F)(F)F)c(C#N)c(SCC(=O)O)n2)cc1 | 40* | -2 | 0 | 7 | i
COc1ccc(/C=C/c2ccccc2)cc1[C@H]1[C@H]2C=CC[C@@H](C)[C@@H]2C(=O)N1Cc1ccccc1 | 30* | -1 | -3 | 12 | i
Cc1ccc2[nH]c3c(=O)n(N)c(C)nc3c2c1 | 41* | -2 | -3 | 0 | +
Cc1ccc(-c2cc(C(=O)NN=Cc3sccc3C)[nH]n2)cc1C | · | 6 | 1 | · | ·
O=C(NC1CCCC1)C(c1ccncc1)N(C(=O)Cc1cccs1)c1ccc(F)cc1 (configuration not stated) | 0 | -8 | -22 | -8 | ·
O=c1ccc2cc3c(-c4ccccc4)coc3cc2o1 | 46* | 3 | 0 | -10 | i
O=C1OC(c2ccc(Cl)cc2)=N/C1=C\C=C\c1ccco1 | 17 | -3 | 7 | -3 | ·
CCc1ccccc1Cn1c(=O)oc2cccnc21 | 48* | 0 | 6 | 1 | i
COC(=O)c1cc2c(c3c4cc(F)ccc4n(S(=O)(=O)c4ccc(OC)cc4)c13)C(=O)N(Cc1ccccc1OC)C2 | · | -4 | 5 | · | ·
O=C(Nc1ccc(-c2csc(Nc3ccccc3)n2)cc1)c1cccc(C(F)(F)F)c1 | 14 | -2 | -5 | 15 | ·
CCC(C)NC(=O)C1CCN(S(=O)(=O)c2ccc3[nH]c(=O)oc3c2)CC1 (configuration not stated) | · | -2 | 3 | · | ·
Cn1ncc2cc3c(Nc4ccc(Cl)cc4)cccc3nc21 | 57* | -22 | -27 | -6 | +
CCCC/C=C1/[C@@H](CC)N(Cc2ccc(OC)cc2OC)C2=N[C@@H](c3ccccc3)CC(=O)N21 | · | -19 | -22 | · | ·
O=C(CSc1nnc(-c2ccccc2)n1-c1ccc(Cl)cc1)Nc1ccccc1-c1ccccc1 | · | -13 | -15 | · | ·
SMILES | Neddyl block | GC-B act | GC-A act | NadD block | Neddyl conf
CC(C)(C)OC(=O)NCc1ccc(CNC(=O)c2ncn(Cc3ccccc3)c2C(=O)NCc2ccc(CNC(=O)OC(C)(C)C)cc2)cc1 | -16 | 5 | -4 | 12 | ·
CCC[C@H](/C=C/C(=O)OC(C)(C)C)Sc1ccc(N)cc1 | · | -1 | -3 | · | ·
Oc1cccc2ccc(/C=C/c3ccccc3Br)nc12 | -2 | -5 | 6 | 2 | ·
CCN=C1NN=C(c2cc(C)n(CCc3ccccc3)c2C)CS1 | 3 | 1 | -6 | 17 | ·
[C-]#[N+][C@]12C(=O)[C@H](C=C(Cl)[C@@]1(C)C=C)C(C)(C)[C@H]1C(=O)N(C)c3cccc2c31 | · | 11 | -3 | · | ·
COc1ccc(OC)c2[nH]c(C(=O)N/N=C/c3ccccc3O)cc12 | 23 | -10 | -2 | 8 | ·
NC(=O)c1nsc(C(=O)N(CCc2ccccc2)C(C(=O)NC2CCCC2)c2ccco2)c1N (configuration not stated) | 50* | · | · | -2 | i
O=C(Cn1c(-c2cncs2)nc2ccccc21)NC1CCCCC1 | · | 3 | -1 | · | ·
CC(=O)c1ccc(S(=O)(=O)N(CCCO)Cc2cc3cc4c(cc3[nH]c2=O)OCCO4)cc1 | 2 | 2 | -2 | -5 | ·
COc1ccc(OCCOc2ccc(/C=C3\C(=N)N4N=C(C)SC4=NC3=O)cc2)cc1 | 3 | -1 | -1 | 68* | ·
COc1cc(/C=C2\SC(=O)N(c3ccc(Cl)cc3)C2=O)cc([N+](=O)[O-])c1O | -18 | -3 | 14 | 60* | ·
CCc1ccc(C2C(C#N)=C(N)Oc3cc(N)ccc32)cc1 (configuration not stated) | 44* | -4 | 39 | 0 | i
O=C(C1CCCN1S(=O)(=O)c1cccc2ccccc12)N1CCN(c2ccccc2)CC1 (configuration not stated) | · | -1 | -2 | · | ·
COc1ccc(CCNc2oc(-c3ccco3)nc2C#N)cc1 | 45* | -4 | -4 | -3 | +
Cc1ccc(S(=O)(=O)N2c3ccc(F)cc3C[C@H]2CSc2ccccc2)cc1 | · | -5 | -1 | · | ·
Cc1cc(/C=C2/SC(=S)N(c3cccc(Cl)c3)C2=O)c(C)n1-c1cccnc1 | -11 | 4 | 5 | 30* | ·
COCCn1c(C)cc(C2=NNC(=Nc3ccc(OC)cc3)SC2)c1C | -5 | · | · | 28 | ·
C[C@H]1[C@H](C)CC[C@]2(C(=O)O)CC[C@]3(C)C(=CC[C@@H]4[C@@]5(C)CC[C@H](O)C(C)(C)[C@@H]5CC[C@]43C)[C@H]12 | 6 | 2 | -8 | 47* | ·
CC(C)OC(=O)c1c(NC(=O)c2ccco2)sc2c1CCCCC2 | · | -2 | -6 | 12 | ·
Cc1ccc2nc(C)cc(C(=O)OCC(=O)Nc3cccnc3Cl)c2c1 | 44* | 2 | -1 | 1 | i
O=C(O)c1cc(NCc2ccc3c(c2)OCO3)ccc1N1CCOCC1 | 43* | -2 | 1 | 2 | i
